{
  "source": "PubChem BioAssay AID778",
  "about": "(Sanford-Burnham Center for Chemical Genomics, 2007)",
  "note": "In all, about 96,000 compounds went through this assay and about 20,000 (21%) were called active. A selection follows. Values without a mark were called inactive.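 How the source made its calls: active means CYP2C19 inhibition above a set limit at 5 µM in the primary screen (cut at about 50% in these data); inactive means the rest.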",
  "data": [
    {"biological_target": "Cytochrome P450 2C19 (Homo sapiens) (UniProt P33261)", "sequence (P33261 whole entry, looked up)": "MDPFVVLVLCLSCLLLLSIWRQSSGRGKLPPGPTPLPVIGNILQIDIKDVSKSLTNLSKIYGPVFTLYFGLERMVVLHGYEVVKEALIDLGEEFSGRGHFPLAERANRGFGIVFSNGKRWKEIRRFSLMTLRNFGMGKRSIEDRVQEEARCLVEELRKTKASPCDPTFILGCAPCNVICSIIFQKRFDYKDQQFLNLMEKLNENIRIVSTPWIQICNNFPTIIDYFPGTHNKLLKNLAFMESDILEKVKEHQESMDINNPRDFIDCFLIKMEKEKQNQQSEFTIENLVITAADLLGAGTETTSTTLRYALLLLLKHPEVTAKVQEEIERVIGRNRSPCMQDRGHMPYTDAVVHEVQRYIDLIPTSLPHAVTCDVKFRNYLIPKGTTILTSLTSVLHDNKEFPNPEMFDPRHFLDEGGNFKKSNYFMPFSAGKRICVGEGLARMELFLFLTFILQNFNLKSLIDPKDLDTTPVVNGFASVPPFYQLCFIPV", "experiment": "blockers of cytochrome P450 2C19 activity – biochemical, luminescence, ADME assay, primary screen (AID 778);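 further: plate controls were negative control wells for no effect and 2.5 mM tranylcypromine positive control for full effect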", "conditions": "CYP2C19 Supersomes, luciferin-H EGE luminescence, 30 min; at 5 µM; active compounds read high", "values": [
      {"smiles": "COc1ccc2c(c1OC)C(=O)N(c1ncn[nH]1)C2", "inhibition": "-17.6%"},
      {"smiles": "O=C1OC(c2ccc(Cl)cc2)=N/C1=C\\c1cccnc1", "inhibition": "33.1%"},
      {"smiles": "CCc1cc2c(N3CCN(c4nnc(CC)s4)CC3)ncnc2s1", "inhibition": "52.3% (active)"},
      {"smiles": "Cc1cc(N2CCCC2)n2nc(C)c(-c3ccccc3)c2n1", "inhibition": "-17.7%"},
      {"smiles": "COC(=O)c1ccccc1NC(=O)C1CCN(S(=O)(=O)c2cc(OC)ccc2OC)CC1", "inhibition": "93.5% (active)"},
      {"smiles": "NC(=O)c1ncc(C(F)(F)F)cc1Oc1ccc(F)cc1", "inhibition": "31.9%"},
      {"smiles": "c1coc(-c2nc3nc4ccccc4n3nc2-c2ccco2)c1", "inhibition": "-23.4%"},
      {"smiles": "CCc1ccccc1NC(=O)c1cccs1", "inhibition": "-1%"},
      {"smiles": "Cn1c(SCC(=O)N2CCOCC2)nnc1-c1ccc(NC(=O)c2ccccc2F)cc1", "inhibition": "2.8%"},
      {"smiles": "O=P(O)(CP(=O)(c1ccccc1)c1ccccc1)c1ccccc1", "inhibition": "-1.3%"},
      {"smiles": "COc1ccc2c(Cl)c(C(=O)NCc3ccco3)sc2c1", "inhibition": "18.6%"},
      {"smiles": "COc1cc(Br)cc(/C=N/c2ncn[nH]2)c1O", "inhibition": "0.3%"},
      {"smiles": "C=CCn1c(SCc2nnc(-c3ccccc3)o2)nnc1C(O)c1ccccc1", "note": "(stereo not given)", "inhibition": "55% (active)"},
      {"smiles": "O=C(CCc1ccccc1)Nc1ccc(NC(=O)C2CC2)nc1", "inhibition": "18.9%"},
      {"smiles": "C=CCn1c(=N)n(CC(O)COc2ccc(OC)cc2)c2ccccc21", "note": "(stereo not given)", "inhibition": "12.4%"},
      {"smiles": "O=C(CSCc1ccc(Cl)cc1)N1CCCCC1", "inhibition": "76.3% (active)"},
      {"smiles": "CSc1nc(N)c(C#N)c(-c2ccccc2Cl)c1C#N", "inhibition": "-13.6%"},
      {"smiles": "CCOC(=O)N1CCC(N(CCOC)C(=O)Nc2ccc(C)c(C)c2)CC1", "inhibition": "8.4%"},
      {"smiles": "CCCCCOC(=O)c1ccc(N2C(=O)C3C4C=CC(C4)C3C2=O)cc1", "note": "(stereo not given)", "inhibition": "-13.5%"},
      {"smiles": "CCN1CCN(c2ccc([N+](=O)[O-])cc2C(=O)c2ccc(Cl)cc2)CC1", "inhibition": "5.8%"},
      {"smiles": "CCc1ccc(Nc2ncc3c(n2)CC(c2ccco2)CC3=O)cc1", "note": "(stereo not given)", "inhibition": "1%"},
      {"smiles": "O=C(Nc1nnc(C2CC2)s1)c1ccccn1", "inhibition": "20.4%"},
      {"smiles": "O=C(Nc1ccc2c(c1)OCCO2)c1cnccn1", "inhibition": "14.5%"},
      {"smiles": "Cc1nnc(SCC(=O)N/N=C/c2cn(-c3ccccc3)nc2-c2ccc(F)cc2)n1-c1ccccc1", "inhibition": "3.9%"},
      {"smiles": "CCCCNC(=O)CCNC(=O)c1ccc(C(C)(C)C)cc1", "inhibition": "31.5%"},
      {"smiles": "Cc1ccc(C2CC(c3cccc(C)c3)n3nc(N)nc3N2)cc1", "note": "(stereo not given)", "inhibition": "45.1%"},
      {"smiles": "O=C(COc1ccccc1)NCCc1nc2ccccc2[nH]1", "inhibition": "65.9% (active)"},
      {"smiles": "CCOc1ccc(N=Cc2c(O)n(-c3cccc(C)n3)c(=O)c3ccccc23)cc1", "inhibition": "23.6%"},
      {"smiles": "COC(=O)C1(S(=O)(=O)C2(C(=O)OC)CCCC2)CCCC1", "inhibition": "65.4% (active)"},
      {"smiles": "COc1cc(SC)ccc1C(=O)NCCOc1ccccc1Cl", "inhibition": "94.9% (active)"},
      {"smiles": "COc1ccc2[nH]c3ccc(OC)cc3c2c1", "inhibition": "29.9%"},
      {"smiles": "O=C(Nc1ccccc1)OCc1cn(-c2ccc(Cl)cc2)nn1", "inhibition": "-1.4%"},
      {"smiles": "C=CCN1C(=O)C(O)(CC(=O)c2ccc(Cl)cc2)c2ccccc21", "note": "(stereo not given)", "inhibition": "89.1% (active)"},
      {"smiles": "CCCCOC(=O)c1ccc(N2C(=O)CC(N3CCN(C/C=C/c4ccccc4)CC3)C2=O)cc1", "note": "(stereo not given)", "inhibition": "86.2% (active)"},
      {"smiles": "Cc1ccc(Nc2nc(CSc3nnnn3-c3ccccc3)cc(=O)[nH]2)cc1", "inhibition": "16.7%"},
      {"smiles": "CS(=O)(=O)N(CC(=O)N1CCN(c2ccc(F)cc2)CC1)C1CCCCC1", "inhibition": "6.9%"},
      {"smiles": "O=c1cc(N2CCN(Cc3ccccc3)CC2)c(-c2ccccc2)n[nH]1", "inhibition": "19%"},
      {"smiles": "C=CCn1c(SCc2c(C)noc2C)nc2sc3c(c2c1=O)CCC(C)C3", "note": "(stereo not given)", "inhibition": "29%"},
      {"smiles": "O=c1[nH]c2ccccc2n2c(-c3ccccc3)nnc12", "inhibition": "32.6%"},
      {"smiles": "COC(=O)CCSc1nccn1Cc1ccccc1", "inhibition": "76.8% (active)"},
      {"smiles": "CCN(CC)S(=O)(=O)c1ccc(N(C)Cc2ccc(C(F)(F)F)cc2)nc1", "inhibition": "85.1% (active)"},
      {"smiles": "CNC(=O)c1ccc2nc(NC(C)=O)sc2c1", "inhibition": "2.4%"},
      {"smiles": "Cc1cccc(-n2c(N)c(C(=O)N3CCN(C)CC3)sc2=S)c1", "inhibition": "6.5%"},
      {"smiles": "Cn1c(=O)c2c(nc(NCCc3ccccc3)n2Cc2ccccc2)n(C)c1=O", "inhibition": "8.9%"},
      {"smiles": "Cc1cc(Br)ccc1NC(=O)C1CCCO1", "note": "(stereo not given)", "inhibition": "46.4%"},
      {"smiles": "Cc1nnc(SCC(=O)N(C(C)C)C(C)C)nc1C", "inhibition": "22.9%"},
      {"smiles": "O=C(OCC(=O)c1cccs1)C1=COCCO1", "inhibition": "2.6%"},
      {"smiles": "COCCNC(=O)c1snc2ccc(Cl)cc12", "inhibition": "-5.7%"},
      {"smiles": "O=P(c1ccc2c(c1)OCCO2)(N1CCOCC1)N1CCOCC1", "inhibition": "21.2%"},
      {"smiles": "CC(C)(C)c1cc2cccnc2n1Cc1ccccc1", "inhibition": "13.8%"},
      {"smiles": "COc1cc2ccccc2cc1C(=O)Nc1ccc(S(=O)(=O)Nc2cc(C)on2)cc1", "inhibition": "-10.1%"},
      {"smiles": "CC(C)c1nc2oc3c(N4CCN(C)CC4)ncnc3c2c2c1CCC2", "inhibition": "22.2%"},
      {"smiles": "COc1ccccc1N1CCN(CCCCOc2ccc(F)cc2)CC1", "inhibition": "13.1%"},
      {"smiles": "CCCc1cc(-c2n[nH]c(=S)n2Cc2ccccc2)cs1", "inhibition": "5.4%"},
      {"smiles": "COc1ccccc1N=C(C)C1=C(O)COC1=O", "inhibition": "27.5%"}
    ]}
  ]
}
